CYP2C9 activ: human CYP2C9 activators, primary screen, biochemical, luminescence. recombinant CYP2C9, luciferin-H conversion; stronger effect = higher value; factor 1 = untreated enzyme, 0 = blocked. activation factor at 5 µM. 96,000 compounds, 1.4% hits. AID 1024, 2008;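 active = activation factor of 2 or more for CYP2C9 at a 5 µM dose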;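 note: 0 = sulfaphenazole-blocked wells and 1 = vehicle-only wells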
PLK1 kinase inh: human PLK1 kinase inhibitors, primary screen, biochemical, TR-FRET; Serine/threonine-protein kinase PLK1 (Homo sapiens), P53350; recombinant PLK1 kinase, TR-FRET peptide phosphorylation; inhibition, % at 10 µM; AID 619, 2007; 97,000 compounds, 0.53% hits;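 active = inhibition of 50% or more in the single-concentration screen; inactive = inhibition below 50%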;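 note: 0% = DMSO max control and 100% = H-89 dihydrochloride min control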
Target sequence (P53350 whole entry, looked up): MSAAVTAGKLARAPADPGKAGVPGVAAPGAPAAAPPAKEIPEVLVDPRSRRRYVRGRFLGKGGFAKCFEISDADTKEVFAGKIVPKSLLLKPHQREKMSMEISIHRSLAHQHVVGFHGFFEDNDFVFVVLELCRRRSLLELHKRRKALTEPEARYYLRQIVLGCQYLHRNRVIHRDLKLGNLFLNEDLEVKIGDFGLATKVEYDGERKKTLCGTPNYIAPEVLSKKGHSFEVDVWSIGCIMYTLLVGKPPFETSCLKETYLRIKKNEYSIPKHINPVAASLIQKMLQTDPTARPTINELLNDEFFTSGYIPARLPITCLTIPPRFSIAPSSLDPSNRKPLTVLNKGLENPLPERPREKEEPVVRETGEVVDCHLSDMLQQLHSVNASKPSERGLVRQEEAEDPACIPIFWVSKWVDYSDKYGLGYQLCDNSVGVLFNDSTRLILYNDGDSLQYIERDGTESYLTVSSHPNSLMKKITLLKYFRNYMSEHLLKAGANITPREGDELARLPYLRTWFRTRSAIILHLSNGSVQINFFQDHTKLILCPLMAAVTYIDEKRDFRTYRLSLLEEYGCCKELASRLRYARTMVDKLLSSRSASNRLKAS
Plk1 PBD FP: Plk1 polo box domain binding inhibitors, primary screen, biochemical, fluorescence polarization; Serine/threonine-protein kinase PLK1 (Homo sapiens), P53350; inhibition, %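 (tested at about 20 µM)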; 97,000 compounds, 0.13% hits; Plk1 PBD phosphopeptide binding; in the data active = inhibition above about 34%, passing the limit was not always enough
CYP2C9 inh: blockers of cytochrome P450 2C9 activity – biochemical, luminescence, ADME assay, primary screen; P11712; CYP2C9 Supersomes, luciferin-H conversion; inhibition, % at 5 µM; 96,000 compounds, 20% hits; AID 777, 2007;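 active = blocking of liver enzyme CYP2C9 beyond about 50% at 5 µM, limit read from the data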
CYP2C19 inhib: blockers of cytochrome P450 2C19 activity – biochemical, luminescence, ADME assay, primary screen | 96,000 compounds, 21% hits | inhibition, % at 5 µM | P33261 | CYP2C19 Supersomes, luciferin-H EGE luminescence, 30 min;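 active = CYP2C19 inhibition above a set limit at 5 µM in the primary screen, cut at about 50% in these data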;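 note: plate controls were negative control wells for no effect and 2.5 mM tranylcypromine positive control for full effect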
CYP2C19 act: human CYP2C19 activators, primary screen, biochemical, luminescence; AID 1025, 2008; recombinant CYP2C19, luciferin-H EGE luminescence; stronger effect = higher value; 0 = fully inhibited enzyme, 1 = untreated enzyme; 96,000 tested, under 10 active; Cytochrome P450 2C19 (Homo sapiens), P33261; activation factor at 5 µM;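 active = activation factor of at least 2 at 5 µM in the primary screen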;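 note: 0 = wells with 2.5 mM tranylcypromine and 1 = vehicle-only wells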
Numbers without * were called inactive; nt = no result shown; ! = not confirmed by another sample. Hits are enriched below; roughly 28% of the tested compounds scored in any of these assays.

SMILES	CYP2C9 activ	PLK1 kinase inh	Plk1 PBD FP	CYP2C9 inh	CYP2C19 inhib	CYP2C19 act
Cc1c(C#N)sc2nc(-c3ccccc3)nc(N3CCCC3)c12	0.7	-9	3	28	-10	1.1
O=C(Cn1nc(C(F)F)cc1C(F)F)N/N=C/c1ccc2c(c1)OCO2	1	-1	-20	2	10	0.9
CCOc1ccc(NC(=O)c2cnsn2)cc1	0.6	-1	-24	42	62*	0.4
COCCn1c(SCC(=O)c2ccccc2)nc2c(c1=O)SC(C)C2 (configuration not stated)	0	-16	-8	96*	91*	0.1
O=C(O)C1CCCN1C(=O)c1cccs1 (configuration not stated)	nt	-7	-32	nt	nt	nt
OC1(c2cccc(C(F)(F)F)c2)CCN(c2ncnc3c2[nH]c2ccc(F)cc23)CC1	0.1	-5	-3	85*	71*	0.3
CCOc1ccc2nc(NCCNC(=O)C(C)C)c(C)cc2c1	0.1	nt	nt	94*	77*	0.2
CCCOc1ccc(OCCOCCN2CCc3ccccc3C2)cc1	0.8	-2	-10	25	52*	0.5
CCOC(=O)c1sc(NC(=O)CSc2nc3c(cc2C#N)CCCCCC3)c(C#N)c1C	0.3	-11	11	68*	16	0.8
CC(=O)Nc1c(C(=O)N2CCN(c3ncccn3)CC2)cnn1-c1ccccc1Cl	nt	-6	-7	nt	nt	nt
CCOC(=O)c1cnn(-c2ccccc2)c1-c1ccccc1	0.6	-5	-2	44	48	0.5
CCCCNS(=O)(=O)c1ccc2nc(SCC(=O)Nc3sccc3C#N)[nH]c2c1	0	-7	21	97*	69*	0.3
CCn1nccc1C(=O)Nc1cc(Cl)ccc1Cl	1.1	-7	-14	-10	3	1
COc1ccc(C(=O)Cc2cc(OC)c(OC)cc2[N+](=O)[O-])cc1	1.3	-7	15	-30	8	0.9
C=CCNC(=S)NNC(=O)C(CCCC)CC(C)(C)O (configuration not stated)	nt	-8	-3	nt	nt	nt
CCOc1ccc(N(CC(N)=O)S(=O)(=O)c2ccc(F)cc2)cc1	0.9	-14	-21	12	37	0.6
CCOC(=O)c1c(C)[nH]c(C(=O)CSc2nnc(CC(C)c3ccccc3)o2)c1C (configuration not stated)	0.3	nt	nt	71*	32	0.7
Cc1cccc(-c2c3c(=O)n(C)c(=O)n(C)c3cn2CC2CCCO2)c1 (configuration not stated)	0.9	-12	-1	9	1	1
Cc1cccc(N2CCN(C(=O)CS(=O)(=O)Cc3nc(-c4ccccc4F)oc3C)CC2C)c1 (configuration not stated)	0.1	nt	nt	87*	56*	0.4
CC1=C(C#N)C(c2ccc3ncccc3c2)C(C#N)=C(C)N1	0.3	-10	-8	69*	83*	0.2
CCN(CC(O)Cn1c2ccccc2c2ccccc21)S(=O)(=O)c1ccc(F)cc1 (configuration not stated)	0	-8	-8	97*	100*	0
Cc1cccc2cc(C(c3nnnn3Cc3ccccc3)N3CCCc4ccccc43)c(=O)[nH]c12 (configuration not stated)	0.9	-35	11	5	-11	1.1
CSc1nc(Oc2ccccc2)c2sccc2n1	0.4	-12	-10	60*	10	0.9
CCOc1ccc(C(=O)NCCc2ccccc2)cc1	0.6	9	-5	42	43	0.6
CCCc1noc2c1/C(=N\O)CC(CC(C)SCC)C2 (configuration not stated)	0	-11	5	98*	73*	0.3
SMILES	CYP2C9 activ	PLK1 kinase inh	Plk1 PBD FP	CYP2C9 inh	CYP2C19 inhib	CYP2C19 act
COCC(=O)Nc1ccccc1C(=O)Nc1ccc(OC)cc1	0.5	-8	-10	50	27	0.7
O=C(CSc1nc2cc(Cl)ccc2s1)N1CCCc2ccccc21	0.4	-16	34	62*	44	0.6
Nc1ccc2nc(-c3cccs3)[nH]c2c1	nt	-14	-33	nt	nt	nt
Cc1ccccc1NC(=O)c1cccc(N2C(=O)C3C4CCC(C4)C3C2=O)c1 (configuration not stated)	0.4	-13	9	57*	40	0.6
C/C(=N\NC(=O)C(C)Oc1ccc([N+](=O)[O-])cc1)c1ccccn1 (configuration not stated)	1.3	-19	4	-31	68*	0.3
C=CCSc1nc2ccccc2c(=O)[nH]1	0.7	-7	0	26	13	0.9
Cc1cccc(NC(=O)c2ccccc2OCC(=O)c2ccccc2)c1	0.3	-4	3	73*	58*	0.4
COCCn1c(SCCCC(=O)c2ccc(Br)cc2)nnc1-c1ccncc1	0.2	-15	7	85*	94*	0.1
COc1cc(C2NC(=O)NC(C)=C2C(=O)OC(C)C)ccc1OC(=O)c1ccco1 (configuration not stated)	nt	-6	-20	nt	nt	nt
CC[C@@H](C)[C@H](NC(=O)OC(C)(C)C)c1nnc(S(=O)(=O)Cc2cc(C)ccc2C)o1	0.6	-14	-5	41	21	0.8
Cc1oc(-c2ccccc2Cl)nc1CS(=O)CC(=O)NCc1cccs1 (configuration not stated)	0.3	-2	-9	69*	71*	0.3
CCOC(=O)c1c(C)[nH]c(C(=O)CSc2nc3ccccc3o2)c1C	0.7	-13	17	34	8	0.9
CC(C)N1C(=O)C2C(c3ccccc3O)NC(C)(C(=O)O)C2C1=O (configuration not stated)	1.4	-7	-15	-39	-24	1.2
CC1CCc2nn(CC(=O)NCCN3CCCCC3C)cc2C1 (configuration not stated)	1	-5	14	-1	10	0.9
Cc1ccccc1-c1coc2cc(O)ccc2c1=O	2.5*	-4	3	-147	21	0.8
Cc1nn(CC#N)c(=O)n1-c1cccc(F)c1	1.3	-10	17	-34	-30	1.3
O=C(NCCCO)c1nnc(Cc2c(F)cccc2Cl)o1	0.9	-5	-4	5	-18	1.2
N#Cc1cc2c(nc1SCC(=O)N1CCCCC1)CCCC2	0.5	-12	15	47	-9	1.1
N#CC1=C(N)Oc2n[nH]c(-c3cccs3)c2C1c1cccs1 (configuration not stated)	0.8	7	-3	15	4	1
